Experimental findings from paper PMC4336329 (PLoS ONE, 2015) are described below.

Out of some 310,000 compounds screened, about 14,000 (4.5%) showed an effect of 50% or more. Effects have a minus sign here. This excerpt belongs to a sample that is enriched for strong results.
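Also: peak tail current of the secondary pulse compared with the same well before compound.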

The target in this assay is human ether-à-go-go-related gene (hERG) potassium channel (human, UniProt Q12809). Briefly: primary screen, population patch clamp on CHO cells stably expressing hERG; higher = less effect of the substance.
Chain of human ether-à-go-go-related gene (hERG) potassium channel (Q12809 whole entry, looked up): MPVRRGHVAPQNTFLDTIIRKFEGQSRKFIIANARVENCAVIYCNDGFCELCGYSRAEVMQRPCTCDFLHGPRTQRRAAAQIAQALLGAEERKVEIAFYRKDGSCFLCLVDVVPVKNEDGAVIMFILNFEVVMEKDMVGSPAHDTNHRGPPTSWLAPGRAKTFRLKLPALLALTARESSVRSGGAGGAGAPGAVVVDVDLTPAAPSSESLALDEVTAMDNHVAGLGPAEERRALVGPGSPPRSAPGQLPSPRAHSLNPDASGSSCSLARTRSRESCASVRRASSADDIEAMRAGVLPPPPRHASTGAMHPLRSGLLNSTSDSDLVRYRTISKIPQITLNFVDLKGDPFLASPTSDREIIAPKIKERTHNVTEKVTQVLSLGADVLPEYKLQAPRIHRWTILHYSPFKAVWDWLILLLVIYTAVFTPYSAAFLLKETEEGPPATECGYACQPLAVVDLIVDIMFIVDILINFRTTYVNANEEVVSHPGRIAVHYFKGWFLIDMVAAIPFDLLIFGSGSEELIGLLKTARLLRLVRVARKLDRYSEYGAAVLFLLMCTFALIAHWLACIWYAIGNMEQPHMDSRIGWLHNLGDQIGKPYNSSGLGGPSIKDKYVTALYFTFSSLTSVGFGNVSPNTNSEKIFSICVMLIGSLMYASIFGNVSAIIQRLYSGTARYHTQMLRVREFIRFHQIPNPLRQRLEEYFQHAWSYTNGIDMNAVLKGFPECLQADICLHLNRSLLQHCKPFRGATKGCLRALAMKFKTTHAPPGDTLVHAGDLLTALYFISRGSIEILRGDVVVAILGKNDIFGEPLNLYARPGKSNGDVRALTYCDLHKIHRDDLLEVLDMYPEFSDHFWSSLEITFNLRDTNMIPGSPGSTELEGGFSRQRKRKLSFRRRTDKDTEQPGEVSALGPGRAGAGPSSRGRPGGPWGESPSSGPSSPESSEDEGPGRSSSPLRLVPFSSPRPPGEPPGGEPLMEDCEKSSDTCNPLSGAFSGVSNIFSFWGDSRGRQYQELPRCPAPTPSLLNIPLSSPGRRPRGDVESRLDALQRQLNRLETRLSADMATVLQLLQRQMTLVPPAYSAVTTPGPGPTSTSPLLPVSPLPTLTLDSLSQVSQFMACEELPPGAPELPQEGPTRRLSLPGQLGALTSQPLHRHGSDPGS
For `Cl.Clc1ccc2nc3c(c(-c4ccccc4)c2c1)CNCC3`, the “hERG current change (%, negative = inhibition) at 10uM” value was -37.3%. For `Cc1cc(C)n2nc(SCCOc3ccc(F)cc3)nc2n1` the value was -68.8%. The same measure for `CC(C)c1ccc(NC(=O)C2CCC(CNC(=O)[C@@H]3Cc4ccccc4CN3)CC2)cc1` (stereo partly drawn): 9.65%; for `COc1ccc(/C=N\NC(=O)CCN2CCN(c3ccccc3)CC2)cc1OC`: -56.9%. The same measure for `CCn1c(SCC(=O)Nc2nc(-c3ccc(C)cc3)cs2)nnc1-c1ccccc1`: -1.44%. On to `O=C(c1ccc2nc(N3CCOCC3)sc2c1)N1CCC(Cc2ccccc2)CC1`, for which the “hERG current change (%, negative = inhibition) at 10uM” value is listed as -63.2%. For the compound `Cc1ccc(OCc2nnc(SCC(=O)Nc3ccc4c(c3)OCCO4)n2Cc2ccco2)cc1`, the “hERG current change (%, negative = inhibition) at 10uM” value is listed as 6.31%. The same measure for `c1ccc2c(CCNc3ncnc4nc[nH]c34)cccc2c1`: -6.53%. Turning to `COc1ccc2nc(NC(=S)NC(=O)c3ccco3)sc2c1`, the “hERG current change (%, negative = inhibition) at 10uM” value stood at 25.2%. Consider `O=C(COC(=O)CNC(=O)c1ccc([N+](=O)[O-])o1)Nc1ncc(C(F)(F)F)cc1Cl`, for which the “hERG current change (%, negative = inhibition) at 10uM” value is -58.3%. Regarding `O=C(NCCS(=O)(=O)N1CCN(c2ccccc2)CC1)c1ccco1`, the “hERG current change (%, negative = inhibition) at 10uM” value was -14.5%. In the case of `O=C(c1cc(C2CC2)nn1-c1ccccc1)N1CCN(Cc2ccc(Cl)cc2)CC1`, the “hERG current change (%, negative = inhibition) at 10uM” value is recorded as -32.1%. For `OCCC#Cc1ccc(CN2CCN(CCc3ccccc3)C(CCO)C2)cc1` (stereo not drawn) the value was -20.7%; for `CC(C)N1CCc2c(sc(NC(=O)C3CCCCC3)c2C(N)=O)C1.Cl`, -21.7%.

As for `Cc1c(CC(=O)N2CCN(C(=O)C3COc4ccccc4O3)CC2)c(=O)oc2cc(O)cc(O)c12` (stereo not drawn), the “hERG current change (%, negative = inhibition) at 10uM” value is 24.8%. For `Cc1ccc(S(=O)(=O)N2CCN(S(=O)(=O)N3CCCCC3)CC2)c(C)c1` the value was -6.97%; for `CCCCNC(=O)CSc1cc(=O)n(C)c2ccccc12`, 4.11%. The same measure for `CC(C)C(=O)Nc1ccc(C(=O)NNC(=O)c2ccco2)cc1`: 7.75%. Turning to `O=C(O)COc1ccccc1/C=N/NC(=O)c1ccc2c(c1)OCCO2`, the “hERG current change (%, negative = inhibition) at 10uM” value was -2.93%. For `Cc1ccccc1Cn1c(CN2CCN(C(=O)c3ccco3)CC2)nc2c1c(=O)n(C)c(=O)n2C`, the “hERG current change (%, negative = inhibition) at 10uM” value is given as -45%. The same measure for `O=C(CCc1ccccc1)N1CCCN(C(=O)CCc2ccccc2)CC1`: -51.5%; for `CC(=O)N1CCN(C(=O)c2cccc(S(=O)(=O)N3CCN(c4ccccc4)CC3)c2)CC1`: -16.5%; for `Oc1c(Br)cc(Br)cc1C=Nc1ccc2c(c1)OCCO2`: 14.9%. Regarding `Cc1c(C(=O)OCC(=O)N(C)CC(=O)Nc2ccc(F)cc2)oc2ccccc12`, the “hERG current change (%, negative = inhibition) at 10uM” value is on record as 14.3%. Turning to `CCN(CC)S(=O)(=O)c1ccc(N2CCCC2)c(NC(=O)c2ccccc2OC)c1`, the “hERG current change (%, negative = inhibition) at 10uM” value is -65.7%. With `CCOC(=O)C1(CCOC)CCN(Cc2ccc(C(=O)OC)cc2)CC1`, the “hERG current change (%, negative = inhibition) at 10uM” value is reported as -27.2%. The same measure for `COc1ccc(NC(=O)c2cc(-c3ccc(C)o3)nc3ccccc23)c(OC)c1`: 14.9%. On to `CCc1ccc(N2CC(C(=O)OCC(=O)c3c(N)n(CC(C)C)c(=O)n(C)c3=O)CC2=O)cc1` (stereo not drawn), for which the “hERG current change (%, negative = inhibition) at 10uM” value is given as -7.72%. The same measure for `Cc1cccc(C)c1-n1c(C)nn(CC#N)c1=O`: 19.1%. The same measure for `Cc1ccc(Sc2cc(C(=O)NCCN(C)C)c3ccccc3n2)cc1`: -93.9%; for `COc1ccc(Cc2c(O)nc(SCC(=O)NC34CC5CC(CC(C5)C3)C4)[nH]c2=O)cc1`: 4.4%; for `NC(=O)c1cc([N+](=O)[O-])ccc1NCc1ccccn1`: -73.8%.

For the compound `CC1(C)Cc2c(sc(NC(=O)c3ccc(Br)o3)c2C#N)CO1`, the “hERG current change (%, negative = inhibition) at 10uM” value is recorded as 16.6%.

`OCCN=C1CCCc2c1[nH]c1ccc(Cl)cc21`: the “hERG current change (%, negative = inhibition) at 10uM” value is -18%.

For `Clc1ccccc1Cc1noc(CN2CCCCC2CCc2ccccn2)n1` (stereo not drawn), the “hERG current change (%, negative = inhibition) at 10uM” value is listed as -29.4%.

Take `O=C(CSc1nc2c(cnn2-c2ccccc2)c(=O)[nH]1)N1N=C(c2cccs2)CC1c1ccc(F)cc1` (stereo not drawn): the “hERG current change (%, negative = inhibition) at 10uM” value is given as 16%.

Turning to `O=C(NCc1ccccc1)N1CCn2c(nc3ccccc32)C1`, the “hERG current change (%, negative = inhibition) at 10uM” value was found to be 2.53%.

On to `Cc1ccc(N2C(=N)SCC2=O)cc1Cl`, for which the “hERG current change (%, negative = inhibition) at 10uM” value was -70.6%. Regarding `O=C(CN1CCc2ccccc2C1)Nc1ccc(Br)cc1`, the “hERG current change (%, negative = inhibition) at 10uM” value is listed as -34.2%. For `CC(=O)N1CCc2cc(Br)cc(S(=O)(=O)N3CCN(c4ccccn4)CC3)c21`, the “hERG current change (%, negative = inhibition) at 10uM” value is listed as 10.7%. For `COc1ccc(OC)c(CNC(=O)C2CCN(S(=O)(=O)N3CCC(C)CC3)CC2)c1` the value was -31.8%. On to `Cl.OC(COCC1COc2ccccc2O1)CN1CCN(c2ccccc2F)CC1` (stereo not drawn), for which the “hERG current change (%, negative = inhibition) at 10uM” value was -58.9%. The same measure for `CN1CCN(c2ncc3c(n2)CC(c2ccccc2F)CC3=O)CC1` (stereo not drawn): -4.43%.

With `COc1ccc(CN2CCC(Cc3ccccc3)CC2)cc1OC.O=C(O)C(=O)O`, the “hERG current change (%, negative = inhibition) at 10uM” value was -70.3%. The same measure for `CCc1cc(C(=O)N/N=C/c2ccc(OC)cc2)c2ccccc2n1`: -4.27%; for `CCOC(=O)N1CCN(C(=O)CN(Cc2ccc(Cl)cc2)S(=O)(=O)c2ccccc2)CC1`: -70.1%; for `C=CCNc1nc(NCCN2CCOCC2)nc(N2CCOCC2)n1`: 18.6%. Turning to `CCCC1Cc2nc(Cl)c(C#N)cc2CO1` (stereo not drawn), the “hERG current change (%, negative = inhibition) at 10uM” value is listed as 15.6%. The same measure for `Cc1cc(C)c(Cn2c(=O)n(CCCC(=O)NCc3ccco3)c(=O)c3sccc32)c(C)c1`: 6.15%. The same measure for `NS(=O)(=O)c1cccc(NC(=O)c2cccnc2Oc2ccccc2)c1`: 12.7%; for `CCCOc1ccc(N2C(=O)CC(SC(=NCC)NCC)C2=O)cc1` (stereo not drawn): 11.9%; for `COC(=O)[C@H](Cc1ccccc1)NC(=O)N1CCN(Cc2ccccc2)CC1`: -58.6%.

Take `CCC(=O)c1ccc(N2CCN(C(=O)c3cc([N+](=O)[O-])ccc3N3CCN(C)CC3)CC2)c(F)c1`: the “hERG current change (%, negative = inhibition) at 10uM” value was -46.4%. For the compound `NC(=O)NC(=O)C(c1ccccc1)N1CCN(S(=O)(=O)c2ccc(Br)s2)CC1` (stereo not drawn), the “hERG current change (%, negative = inhibition) at 10uM” value is recorded as -52.2%. The same measure for `O=C(O)C(=O)O.O=C(c1ccco1)N1CCN(Cc2ccccc2F)CC1`: 3.7%; for `Cc1ccccc1OCC(=O)NN1C(=O)C2C3C=CC(O3)C2C1=O` (stereo not drawn): 12.3%; for `COc1ccccc1NC(=O)N1CCN(c2ccc(F)cc2)CC1`: -18.7%. For `N/C(=N\OC(=O)c1cccc(C(F)(F)F)c1)c1cnccn1` the value was 16.7%; for `Cc1ccc(NC(=O)c2ccc(OC(F)F)cc2)cc1S(=O)(=O)N(C)C`, -10.4%; for `COc1ccc(C(=O)Nc2ccc(Cl)cc2C(=O)NCCO)cc1`, -53.8%.

As to `CN(CCOc1ccc(Cl)cc1)C(=O)c1cc(S(=O)(=O)N2CCOCC2)ccc1N1CCCC1`, the “hERG current change (%, negative = inhibition) at 10uM” value was -63.7%. The same measure for `CCN1CCCC1CN(Cc1cc2cc(C)ccc2[nH]c1=O)C(=O)Nc1ccccc1OC` (stereo not drawn): -60%; for `CCCCn1c(SCc2c(C)noc2C)nc2cc(S(N)(=O)=O)ccc21`: -43.1%. `N#Cc1ccccc1COC(=O)CCC(=O)c1cccs1`: the “hERG current change (%, negative = inhibition) at 10uM” value is reported as -4.58%.

As to `O=C(NCc1ccccc1)N1CCC(n2cnc3cc(F)ccc32)CC1`, the “hERG current change (%, negative = inhibition) at 10uM” value is on record as -64.3%. Consider `COc1cc(CNCCc2ccccc2)ccc1OCC(N)=O.Cl`, for which the “hERG current change (%, negative = inhibition) at 10uM” value amounted to -17.4%. The same measure for `COCCNC(=O)CN1C(=O)COc2ccc(Cl)cc21`: 21.8%; for `Cc1ccc(S(=O)(=O)N(C)C)cc1NC(=O)CSc1nnnn1-c1ccc(O)cc1`: -20.9%; for `Cc1nc(C)c(-c2csc(NCc3ccco3)n2)s1`: -10.9%. For the compound `CCOc1cnc(C(=O)NNC(=O)c2ccccc2Br)o1`, the “hERG current change (%, negative = inhibition) at 10uM” value is given as 11%. For the compound `CCOC(=O)COc1coc(CN2CCN(c3ccccc3)CC2)cc1=O`, the “hERG current change (%, negative = inhibition) at 10uM” value stood at 9.43%. For `Cl.OCCNc1nc2ccccc2n1CCN1CCCCC1` the value was -30.4%. As for `Cc1cccc(NC(=O)C2CCN(C(=O)NC3CCCCC3)CC2)c1`, the “hERG current change (%, negative = inhibition) at 10uM” value came to 7.39%. The same measure for `Cc1cc(C)[n+](Cc2ccccc2)cc1C(N)=O.[Cl-]`: 16.6%.

As to `CC(=O)c1c(C)oc2ccc(NS(=O)(=O)c3ccc(F)cc3C)cc12`, the “hERG current change (%, negative = inhibition) at 10uM” value turned out to be -13.8%.

With `COC(C(=O)Nc1ccnn1C1CCN(Cc2cnn(C(C)C)c2)CC1)c1ccccc1` (stereo not drawn), the “hERG current change (%, negative = inhibition) at 10uM” value worked out at -2.06%.

For the compound `CCOc1ccccc1NC(=O)NNS(=O)(=O)c1cc(C)ccc1C`, the “hERG current change (%, negative = inhibition) at 10uM” value is on record as 6.71%.

With `c1ccc(-n2c(SCc3nc(-c4cccs4)no3)nnc2-c2ccco2)cc1`, the “hERG current change (%, negative = inhibition) at 10uM” value was determined as -42.6%. The same measure for `COc1ccc(-n2c(SCC(=O)Nc3ccc4c(c3)OCO4)nc3c(c2=O)SCC3)cc1`: -10.9%.

`CCOc1ccc(NC(=NCc2ccc3c(c2)OCO3)SC2CC(=O)N(c3ccc(OCC)cc3)C2=O)cc1` (stereo not drawn): the “hERG current change (%, negative = inhibition) at 10uM” value is -1.29%.

For the compound `CC1CCCC(NC(=O)COC(=O)Cc2c[nH]c3ccccc23)C1C` (stereo not drawn), the “hERG current change (%, negative = inhibition) at 10uM” value was found to be -14%. For `O=C(CCC(=O)N1CCN(Cc2ccc(F)cc2)CC1)Nc1nnc(C2CCCCC2)s1` the value was 6.92%. The same measure for `COC(=O)C1=C(C)N=C2SC(C)C(=O)N2C1c1cccs1` (stereo not drawn): 7.16%; for `CCN1C[C@]2(COC)CC[C@H](OC)[C@@]34C1[C@]1(OCO[C@@]15C[C@H](OC)[C@H]1C[C@@H]3[C@@H]5[C@H]1OC)[C@@H](O)[C@H]24`: 10.5%.
